# Measured values: PubChem BioAssay AID588342 (National Center for Advancing Translational Sciences (NCATS), 2011)
# About 25,000 (6.9%) of roughly 360,000 compounds were called active. Not shown: some 9% with an inconclusive outcome. The call rests on the fitted dose curve; in most records, active means well fitted inhibition curve with a large enough effect; inconclusive means small, poorly fitted or top-dose-only effect; inactive means flat fitted curve, though single readings scatter. The sample as a whole holds a higher share of actives than the screen did.
# Target: Luciferin 4-monooxygenase (Photinus pyralis) (UniProt P08659)
# Sequence (P08659 whole entry, looked up): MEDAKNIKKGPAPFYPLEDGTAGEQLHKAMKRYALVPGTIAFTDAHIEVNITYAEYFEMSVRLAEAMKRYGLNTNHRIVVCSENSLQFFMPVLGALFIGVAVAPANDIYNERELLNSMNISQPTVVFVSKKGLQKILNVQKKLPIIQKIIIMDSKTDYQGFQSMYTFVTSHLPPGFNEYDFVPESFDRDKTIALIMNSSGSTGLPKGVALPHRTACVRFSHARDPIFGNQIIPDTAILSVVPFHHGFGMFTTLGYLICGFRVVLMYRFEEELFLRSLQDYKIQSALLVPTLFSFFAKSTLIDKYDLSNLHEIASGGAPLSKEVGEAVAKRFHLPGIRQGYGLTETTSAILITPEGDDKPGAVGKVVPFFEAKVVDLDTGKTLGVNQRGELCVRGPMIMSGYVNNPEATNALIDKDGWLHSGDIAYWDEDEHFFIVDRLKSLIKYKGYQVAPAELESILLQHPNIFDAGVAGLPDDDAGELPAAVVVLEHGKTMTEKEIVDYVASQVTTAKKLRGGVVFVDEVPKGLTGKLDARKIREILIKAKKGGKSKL
# Experiment: qHTS profiling assay for firefly luciferase inhibitor/activator using purifed enzyme and Km concentrations of substrates (counterscreen for miR-21 project); further: nearly all actives have a fitted effect of over 55% in size;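 on activity change, negative = inhibition: plate controls were vehicle for no effect and reference inhibitor for full effect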
# Settings: purified FLuc, luminescence inhibition; series mostly up to 57.5 µM; activity change, negative = inhibition: at the top concentration
# In short: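 Biochemical qHTS of compounds, final roughly 60 µM downward over six points, against 10 nM purified firefly luciferase using Km concentrations of substrates (10 uM D-luciferin, 10 uM ATP) in Tris acetate pH 7.5 buffer; luminescence output.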
# Potency means the concentration at half of the fitted maximal effect.
SMILES,"activity change, negative = inhibition",Potency
CCOC(=O)CSc1nc2ccc(C)cc2[nH]1,–,16.9 µM (active)
COc1ccc(OC)c(/C=C/C(=O)c2ccc3c(c2)OCO3)c1,–,4.78 µM (active)
CC(C)(C)C1C/C(=C/c2ccco2)C(=O)/C(=C/c2ccco2)C1 (configuration not stated),8.48% (inactive),–
COc1ccccc1N1CCN(C(=O)CSc2nnc(-c3ccoc3C)o2)CC1,-1.48% (inactive),–
CCOc1ccc(C2C(=O)N(C3CCCCC3)CC(=O)N2CCC2=CCCCC2)cc1OC (configuration not stated),0.188% (inactive),–
Cc1ccc(C(=O)COC(=O)CCN2C(=O)C3C4CC(C(Br)C4Br)C3C2=O)cc1 (configuration not stated),1.77% (inactive),–
CCOC(=O)c1cc2cc3ccccc3cc2oc1=O,–,9.53 µM (active)
Cc1nc(N2CCOCC2)nc2c1CCCC2,-5.44% (inactive),–
Cc1ccccc1CSc1nnc(-c2cccnc2)n1N,-0.836% (inactive),–
Cc1ccsc1/C=N/Nc1ccc(Cl)nn1,-19.8% (inactive),–
CCCSc1nsc(N)n1,1.46% (inactive),–
CC1CCC(NS(=O)(=O)c2ccc3c(c2)CC(=O)N3)CC1 (configuration not stated),2.55% (inactive),–
CCOc1cccc(CC(=O)N2CCc3c([nH]c4ccccc34)C2c2ccc(F)cc2)c1OCC (configuration not stated),1.15% (inactive),–
O=C(Nc1ccc(C(=O)N2CCCCC2)cc1)c1cccc([N+](=O)[O-])c1,-9.29% (inactive),–
COc1ccc(C(=O)NC(C)CCc2ccccc2)c(OC)c1 (configuration not stated),-0.702% (inactive),–
O=c1ccc2cc(S(=O)(=O)N3CCN(c4ccccc4)CC3)ccc2o1,-0.908% (inactive),–
CC1CN(C(=S)SCC(=O)c2ccccc2)CC(C)O1 (configuration not stated),-1.21% (inactive),–
COc1ccccc1CNC(=O)CCn1c(=O)c2ccccc2n(CC(=O)Nc2cccc(Cl)c2)c1=O,-0.523% (inactive),–
COc1cc(Nc2nc3ccc(Cl)cc3n3cnnc23)cc(OC)c1OC,-3.86% (inactive),–
O=C(NNC(=O)C1CCC1)c1ccccc1,0.634% (inactive),–
COc1cccc(CNC(=O)Cc2csc(Nc3nc(=S)[nH]c4ccccc34)n2)c1,-0.0432% (inactive),–
COC(=O)C1=C(C(=O)c2ccc(C)cc2)C(c2ccccc2)n2nnnc2N1 (configuration not stated),-5.96% (inactive),–
CCN(CC)c1ccc(C(=O)OCC(=O)c2ccco2)cc1,–,15.1 µM (active)
CC(C)(C)n1nc2c(c1NC(=O)c1cc3ccccc3o1)CSC2,3.62% (inactive),–
COc1ccccc1-c1nnc(SCC(=O)N2CC(C)CC(C)C2)o1 (configuration not stated),-6.65% (inactive),–
COc1ccc(OC(C)C(=O)NCCc2nc3ccccc3[nH]2)cc1 (configuration not stated),-0.594% (inactive),–

SMILES,"activity change, negative = inhibition",Potency
COc1ccc(C(=O)Nc2cccc(S(C)(=O)=O)c2)cc1,–,16.9 µM (active)
Cc1ccc(C(=O)NCCc2nnc(SCC(=O)Nc3cccc(C(=O)O)c3)n2C)cc1,–,10.7 µM (active)
O=Cc1c(Cl)cccc1Cl,6.02% (inactive),–
O=C(Nc1ccccc1C(=O)N1CCCCC1)c1ccco1,2.11% (inactive),–
O=C(Nc1cccc2cccnc12)c1cccc2c(Br)cccc12,-2.63% (inactive),–
COc1ccc(OC)c(CCNC(=O)CCCn2c(=O)c3cccn3c3cccnc32)c1,-0.342% (inactive),–
CC(C)NC(=O)c1nn(-c2ccccc2F)nc1CO,-2.88% (inactive),–
O=C(c1ccc(NS(=O)(=O)c2ccc3[nH]c(=O)[nH]c3c2)cc1)N1CCCCC1,-2.18% (inactive),–
CCc1ccc(-c2nc(SCC(=O)NC3CCCC3)n[nH]2)cc1,–,19 µM (active)
COCCNC(=O)Nc1ccc2nc(-c3ccco3)c(-c3ccco3)nc2c1,–,21.3 µM (active)
O=C(Nc1ccc(OC(F)(F)F)cc1)c1cc2c(=O)n3ccccc3nc2s1,1.26% (inactive),–
CC(C)c1ccc(/C=C2\NC(=O)NC2=O)cc1,–,21.3 µM (active)
CCOC(=O)c1cccc(NC(=O)c2cc(CN3CCCC3)on2)c1,-19.1% (inactive),–
CC(C)CC(=O)NC(=S)NCc1ccccc1,-2.33% (inactive),–
Cc1ccc(C(=O)NNC(=O)c2cc3cc4ccccc4nc3s2)cc1,2.41% (inactive),–
CC(C)(C)c1ccc(CN2C(=O)c3ccccc3S2(=O)=O)cc1,-16.2% (inactive),–
CC(C)Sc1oc(-c2cccs2)nc1S(=O)(=O)c1ccc(Cl)cc1,-3.69% (inactive),–
O=C(NCCCN1CCOCC1)c1cc2c(s1)CCC2,3.35% (inactive),–
CC(=O)Cn1cnc2c(cnn2-c2ccccc2)c1=O,-18.6% (inactive),–
Cc1c(Cl)cccc1NC(=O)CCS(=O)(=O)c1ccc2c(c1)oc(=O)n2C,-5.67% (inactive),–
CC(OC(=O)CNC(=O)c1cccc(F)c1)C(=O)NC1CCCCC1C (configuration not stated),-0.117% (inactive),–
CCOc1ccc(N(CC)C(=O)c2cc3c(=O)oc4ccccc4c3s2)cc1,-1.93% (inactive),–
O=C(Nc1ccccc1)c1ccc2c(c1)OCO2,–,12 µM (active)
Cc1ccc(OCCSc2nc3ccc(NC(=O)COc4ccc(C)cc4)cc3s2)cc1,1.87% (inactive),–
CCN(CCCNC(=O)Cn1ncc2c3ccccc3n(C)c2c1=O)Cc1ccccc1,-13.7% (inactive),–
Cc1cc(-c2ccc(C)c(S(=O)(=O)N3c4ccccc4CC3C)c2)on1 (configuration not stated),3.15% (inactive),–

SMILES,"activity change, negative = inhibition",Potency
O=S(=O)(NCc1ccc(Cl)cc1Cl)c1cccs1,-19.7% (inactive),–
CCc1ccc(CNC(=O)c2cc3c(=O)n(CC)c4ccccc4c3s2)cc1,1.5% (inactive),–
COc1ccc(-n2c(C)nc3c(cnn3-c3ccc(F)cc3)c2=O)cc1,3.47% (inactive),–
O=C(COC(=O)Cn1[nH]c(=O)c2ccccc2c1=O)Nc1ncc(Cl)cc1Cl,-0.206% (inactive),–
O=C(N/N=C/c1c(Cl)[nH]c2ccccc12)c1sc2ccccc2c1Cl,–,19 µM (active)
Cc1cc(C(=O)Nc2cccc(C(F)(F)F)c2)c2c(C)nn(-c3cccc(F)c3)c2n1,-8.84% (inactive),–
CCc1ccc(NC(=O)Cn2c(=O)n(CCC(=O)NCc3ccc4c(c3)OCO4)c(=O)c3ccccc32)cc1,-0.038% (inactive),–
Cc1ccc(Cn2c(=O)n(Cc3nc(-c4ccccc4)no3)c(=O)c3cc4c(cc32)OCO4)cc1,-5.64% (inactive),–
CC(C)[C@H](NC(=O)c1ccc(F)cc1)C(=O)OCC(=O)NC(=O)c1cccn1C,0.441% (inactive),–
COc1ccccc1/C=N/N1CCN(Cc2ccccc2Cl)CC1,-1.85% (inactive),–
Cc1ccc(-c2cc(C(=O)N/N=C/C=C/c3ccco3)c3ccccc3n2)cc1C,–,1.07 µM (active)
Cc1ccc(-c2nn(CCC(=O)Nc3ccc(OC(F)(F)F)cc3)c(=O)c3ccccc23)cc1,1.85% (inactive),–
CS(=O)(=O)N1CCN(c2cccc(Cl)n2)CC1,-0.219% (inactive),–
CCS(=O)(=O)n1nc(-c2ccccc2)nc1SCc1ccccc1,–,10.7 µM (active)
COC(=O)Cc1cc(=O)oc2c(C)c(O)ccc12,0.0059% (inactive),–
N#Cc1ccc(C(=O)Nc2cccc3cccnc23)c(F)c1,1.03% (inactive),–
CCn1c(Cc2ccc(OC)cc2)nnc1SCC(=O)Nc1ccc(N2CCOCC2)cc1,–,23.9 µM (active)
C#CCOc1ccc(/C=C2/C(=O)NN(c3ccccc3)C2=O)cc1OC,–,0.849 µM (active)
CCCOc1ccc(NC(=O)C2CCCNC2=O)cc1 (configuration not stated),3.63% [at 2.3 µM] (inactive),–
Cc1cccc(NC(=O)c2ccc([N+](=O)[O-])o2)c1,-22% (inactive),–
NC(=O)COc1ccc(C23CC4CC(CC(C4)C2)C3)cc1,–,12 µM (active)
S=c1[nH]nc(-c2cc(-c3ccccc3)n[nH]2)n1/N=C/c1c2ccccc2cc2ccccc12,-14.2% (inactive),–
COc1ccc(NC(=O)Cn2c(=O)cc(C)c3c(C)nn(-c4cccc(Cl)c4C)c32)cc1OC,4.01% (inactive),–
CCn1ccnc1CN(C)C(=O)c1cc(COc2ccc(-n3cncn3)cc2)on1,0.919% (inactive),–
O=C(Nc1ccccc1)Nc1nc2ccccc2s1,–,0.849 µM (active)
FC(F)(F)c1ccnc(Oc2ccc(C3=NCCS3)cc2)c1,–,3.38 µM (active)

SMILES,"activity change, negative = inhibition",Potency
CN(CC(=O)Nc1cccc(F)c1)CC(=O)Nc1cccc([N+](=O)[O-])c1,6.15% (inactive),–
CCC(=O)Nc1ccc(C)cc1-c1nc2ccccc2n(Cc2ccccc2)c1=O,-1.05% (inactive),–
Cc1ccc(NC(=O)CSCC(=O)Nc2sccc2C#N)cc1,9.39% (inactive),–
CCOc1cc(-c2nnc(SCC(=O)NC3CCCCC3)nc2-c2ccc(OC)c(OCC)c2)ccc1OC,2.92% (inactive),–
CCOc1ccc(N(Cc2ccccc2)C(=O)c2nc(S(C)(=O)=O)ncc2Cl)cc1,-18.4% (inactive),–
CC(=O)Nc1ccc(NC(=O)[C@@H](NC(=O)c2cccc(C)c2)C(C)C)cc1,0.122% (inactive),–
Cc1ccc2nc(COc3cccc(NC(=O)c4cccc(Cl)c4)c3)cc(=O)n2c1,-1.22% (inactive),–
Cc1ccn2c(=O)c(C(=O)NCCC3=CCCCC3)c(O)nc2c1,6.04% (inactive),–
CCOC(=O)c1cnc(SCC(=O)NCc2ccco2)nc1N,-1.53% (inactive),–
CC(NS(=O)(=O)c1ccc(OCC(=O)N2CCCC2)cc1)c1ccccc1 (configuration not stated),2.33% (inactive),–
O=c1oc2ccc(C#CC3(O)CCCCC3)cc2cc1-n1cc(-c2ccsc2)nn1,-1.06% (inactive),–
O=C(NCCc1ccc(Cl)cc1)c1ccc2c(c1)N(Cc1ccc(F)cc1)C(=O)CS2,-14.2% (inactive),–
CCOC(=O)c1c(C)[nH]c(C)c1S(=O)(=O)N1CCCC(C(=O)NCc2ccccc2Cl)C1 (configuration not stated),-8.43% (inactive),–
O=C(Nc1cccc(Cl)c1)Nc1ccccc1NS(=O)(=O)c1cccs1,–,16.9 µM (active)
CN(C)CCCn1c(-c2ccc(Cl)cc2)csc1=Nc1ccccc1,1.01% (inactive),–
CCCc1cc(=O)oc2c(C)c(OCC(=O)Nc3ccccn3)ccc12,–,1.69 µM (active)
CCOC(=O)c1[nH]c(C)c(C(=O)OCC(=O)N2c3ccccc3CC2C)c1C (configuration not stated),-1.78% (inactive),–
COc1ccc2c(-c3ccccc3)cc(SCC(=O)N(C)C3CCS(=O)(=O)C3)nc2c1 (configuration not stated),-10.2% (inactive),–
C=CCC(NCc1ccco1)c1ccc(OC)cc1 (configuration not stated),-1.1% (inactive),–
CN1C(C(=O)NCc2ccco2)CC2Cn3c(nc4ccccc43)C21 (configuration not stated),-5.4% (inactive),–
O=C(NCCc1ccc(Cl)cc1)c1ccc2nc(CCc3ccccc3)oc2c1,1.26% (inactive),–
Cc1ccc2cc(/C=N/Nc3ccc(C(=O)O)cc3)c(Cl)nc2c1,–,0.151 µM (active)
CCOC(=O)c1cccc(NC(=O)Cn2cnc3nc4c(cc3c2=O)CCCC4)c1,-14.8% (inactive),–
COc1cc(OC)c(S(=O)(=O)Nc2ccccc2C(=O)O)cc1S(=O)(=O)Nc1ccccc1C(=O)O,-6.46% (inactive),–
